APP 5UTR inh: APP translation inhibition; SH-SY5Y APP 5'UTR-luciferase reporter, luminescence; inhibition, % at 2 µM; 0.82% of 190,000 active; AID 1285;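 active = inhibition above a set limit, derived from the sample mean plus 3 SD, cut at about 45% in these data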
KLF5 inh: suppresses KLF5 promoter-driven expression; DLD-1 KLF5 promoter-luciferase reporter, luminescence; inhibition, % at 5 µM; 0.23% of 290,000 active; AID 1700;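 active = inhibition above a per-plate limit of that plate's mean compound inhibition plus 3 SD, cut at about 60% in these data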;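 note: higher means less KLF5 promoter-driven luciferase light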
IEC-6 tox: counter-screen for KLF5 inhibitors: cytotoxicity in IEC-6 cells; IEC-6 cytotoxicity, luminescence viability; inhibition, % at 5 µM; 0.78% of 290,000 active; AID 1825; in the data active = inhibition above about 22%
Ba/F3 V617F tox: reduce viability of Ba/F3 cells dependent on JAK2V617F; 1.1% of 220,000 active; AID 1446; Ba/F3 EpoR-JAK2V617F viability, ATP luminescence; inhibition, % at 5.6 µM;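 active = inhibition above the campaign mean plus 3 SD over all tested compounds, cut at about 24% in these data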;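 note: cytokine-independent growth of Ba/F3 cells driven by EpoR plus mutant JAK2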
aSyn UTR inh: 5' untranslated region of α-synuclein, MLPCN primary screen. inhibition, % (tested at 7.5 µM). alpha-synuclein 5'UTR reporter, inhibitor activity. 0.82% of 300,000 active. AID 1813; in the data active = inhibition above about 60%;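 note: H4 neuroglioblastoma cells stably carrying SNCA 5'UTR luciferase fusion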
BaF3 tox: reduces parental Ba/F3 cell viability, JAK2V617F counter-screen; CellTiter-Glo ATP luminescence; inhibition, % at 5.6 µM; 1.1% of 220,000 active; AID 1486;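 active = inhibition above a per-campaign cutoff, the mean inhibition of all tested compounds plus 3 SD, cut at about 27% in these data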
Each line names hits and unclear results; the compound was inactive in the other large screens. The list is not random: actives were taken first. Their share in the collection is about 2.2%.

COCCn1cnc2c1c(=O)n(CC(=O)OCC(=O)NCCCc1ccccc1)c(=O)n2Cc1ccccc1	none
CCCc1[nH][nH]c(=O)c1C(c1cccc(Cl)c1)C(C#N)C#N (configuration not stated)	none
C/C(=N\NC(=O)c1cc2ccccc2cc1O)c1cc2ccccc2o1	none (no result: APP 5UTR inh)
N#Cc1c(NC(=O)CCCC(=O)O)sc2c1CCCCC2	APP 5UTR inh 46, aSyn UTR inh 90
Cc1ccc(S(=O)(=O)Nc2ccccc2-c2ccccc2NS(=O)(=O)c2ccc(C)cc2)cc1	none
Cc1cc(C(=O)NN=C2CCCCC2)c2ccccc2n1	APP 5UTR inh 79.5 (no result: aSyn UTR inh)
c1ccc(-c2nnc(-c3ccccn3)nc2NC2CCCCC2)cc1	APP 5UTR inh 76.7, Ba/F3 V617F tox 63.8, aSyn UTR inh 101.2, BaF3 tox 94.5
N=c1ccn(Cc2c(Cl)cccc2Cl)cc1	Ba/F3 V617F tox 74.6, BaF3 tox 62.9 (no result: APP 5UTR inh)
Cc1ccc([C@@H]2C3COCC=C3C(C#N)=C(N)C2(C#N)C#N)o1 (some centres not stated)	none
CCOc1cc(/C=C2\C(=O)N(CCc3ccc(OC)c(OC)c3)C(C)=C2C(=O)OC)ccc1O	none
CCN=C1S/C(=C\c2cn(CC(=O)NCc3ccco3)c3ccccc23)C(=O)N1CC	aSyn UTR inh 65 (no result: APP 5UTR inh, Ba/F3 V617F tox, BaF3 tox)
COc1ccc(CNC(=S)Nc2cc(C)ccc2C)cc1	APP 5UTR inh 70
O=C(Nc1ccc(OC(F)(F)F)cc1)C1CCCN(S(=O)(=O)c2cnc[nH]2)C1 (configuration not stated)	none (no result: APP 5UTR inh, Ba/F3 V617F tox, BaF3 tox)
Cc1ccc(-c2noc(-c3ccno3)n2)cc1	none (no result: APP 5UTR inh)
Fc1ccc(CN2CCCCCCC2)cc1	none
CC(Oc1ccc(C(=O)NC2CCCCC2)cc1)C(=O)O (configuration not stated)	none
CC1(C)C(=O)Nc2ccccc2N1C(=O)Cn1ncc(Cl)c(Cl)c1=O	BaF3 tox 31 (no result: APP 5UTR inh)
Cc1nc(NC2=NCN(CC3CCCO3)CN2)nc2ccccc12 (configuration not stated)	Ba/F3 V617F tox 37.6, BaF3 tox 34.0 (no result: aSyn UTR inh)
CC(=O)c1ccc(NS(=O)(=O)c2cc(-c3cnc(C4CC4)o3)ccc2C)cc1	none (no result: APP 5UTR inh, Ba/F3 V617F tox, BaF3 tox)
CN(CCNC(=O)c1ccc(/C=N/O)nc1)Cc1ccccc1	none
Nc1cc(=O)[nH]c(SCc2nc3ccccc3n2Cc2ccccc2)n1	APP 5UTR inh 46.3
Cc1ccccc1N1C(=O)C2C3C=CC(CC3)C2C1=O (configuration not stated)	none (no result: APP 5UTR inh, Ba/F3 V617F tox, BaF3 tox)
Cc1nc(NC2=NCN(C3CCCCC3C)CN2)nc2ccccc12 (configuration not stated)	none (no result: aSyn UTR inh)
CCOC(=O)c1sc(NC(=O)Nc2cccc(Cl)c2)cc1C	BaF3 tox 43
CCOC(=O)CNC(=O)CSc1nnc(NC(=O)c2ccc(C)cc2)s1	aSyn UTR inh 73.9
OC(COCc1cccs1)CN1CCN(c2cccc(Cl)c2)CC1 (configuration not stated)	none
COc1ccc(C(=O)/C=C/C(=O)N(CC(=O)NC2CCCCC2)Cc2ccccc2OC)c(O)c1	APP 5UTR inh 75
COc1ccc(C(=O)Nn2c(SCC(=O)N3CCC(C)CC3)nc3ccccc3c2=O)cc1	aSyn UTR inh 83
COCCNc1nc(N)c([N+](=O)[O-])c(NC2CCCCC2)n1	aSyn UTR inh 67.7 (no result: APP 5UTR inh, Ba/F3 V617F tox, BaF3 tox)
N#Cc1c(N)n(C2CCCCC2)c2nc3ccccc3nc12	aSyn UTR inh 62.2
CC(=O)Nc1ccc(C(=O)N/C(=C/c2ccccc2)C(=O)Nc2cccc(C(=O)O)c2)cc1	none
O=C(NCCN1CCOCC1)NC1(C(F)(F)F)Oc2ccc(Cl)cc2O1 (configuration not stated)	APP 5UTR inh 50, Ba/F3 V617F tox 44, BaF3 tox 29
O=C1C2C3C=CC(CO)(O3)C2C(=O)N1c1ccccc1-c1ccccc1 (configuration not stated)	APP 5UTR inh 70 (no result: aSyn UTR inh)
C/C(=N\NC(=S)NCc1ccccc1)c1ccco1	BaF3 tox 67
COc1ccc(CCn2c(Br)nc3c2c(=O)[nH]c(=O)n3C)cc1	none
CC1=C(C(=O)OCc2ccccc2)C(c2ccc(Br)cc2)NC(=O)N1CCCC(=O)O (configuration not stated)	none (no result: APP 5UTR inh, Ba/F3 V617F tox, BaF3 tox)
O=C(/C=C/c1ccccc1)Nc1cccnc1	none (no result: APP 5UTR inh, Ba/F3 V617F tox, BaF3 tox)
COc1ccc(N(Cc2cc3cc(OC)ccc3[nH]c2=O)S(=O)(=O)c2ccc(NC(C)=O)cc2)cc1	aSyn UTR inh 93 (no result: APP 5UTR inh, Ba/F3 V617F tox, BaF3 tox)
CCC(=O)NC(c1ccccc1OC)c1ccc2cccnc2c1O (configuration not stated)	APP 5UTR inh 88.8, Ba/F3 V617F tox 60.7, aSyn UTR inh 79.9, BaF3 tox 68.2
CCCCc1c(O)c2ccccc2n(CCCC)c1=O	none
NC1=NC2=C(CCCC2)C2(CCCCC2)S1	aSyn UTR inh 77
COc1ccc2[nH]c3c(=O)n(CCCCC(=O)N4CCC(C(N)=O)CC4)c(=S)[nH]c3c2c1	none
Cc1cccc(NS(=O)(=O)Cc2ccccc2)n1	APP 5UTR inh 75.3
COc1cc(OC)cc(C(=O)NCC(=O)OCC(=O)/C=C2/N(C)c3ccccc3C2(C)C)c1	none
C[C@@H]1CCC[C@]2(O[C@H](CCO)C[C@H](O)[C@H]2O)O1	none (no result: APP 5UTR inh, KLF5 inh, IEC-6 tox, Ba/F3 V617F tox, BaF3 tox)
CCc1cccc2c1Sc1ccccc1CC2N1CCNCC1 (configuration not stated)	aSyn UTR inh 104.1 (no result: APP 5UTR inh, KLF5 inh, IEC-6 tox, Ba/F3 V617F tox, BaF3 tox)
COc1ccccc1OCC(=O)Nc1cccc(N(C)S(C)(=O)=O)c1	APP 5UTR inh 56
Cc1ccc(C(=O)N(NC2=NS(=O)(=O)c3ccccc32)S(=O)(=O)c2ccc(C)cc2)cc1	none
Cc1ccccc1N1C(=O)CC2(CCCC2)CC1=O	BaF3 tox 44.8
Cc1ccc(Oc2ccc(S(=O)(=O)N3CCOCC3)cc2C(N)=O)c(-n2nc3ccccc3n2)c1	APP 5UTR inh 46
Oc1c(C(c2ccc(Cl)cc2)N2CCCC2)cc(Cl)c2cccnc12 (configuration not stated)	none
CCN(CC)S(=O)(=O)c1cc(NC(=O)C(=O)c2c(-c3ccccc3)cc3ccccn23)ccc1C	APP 5UTR inh 93.0
CCn1c(/C=C/N(C)c2ccccc2)[n+](CC)c2ccc(Cl)cc21	Ba/F3 V617F tox 87.2, BaF3 tox 64.9
NCCOc1ccc(C2CCCCC2)cc1	aSyn UTR inh 71
COCCC(=O)N1CCCC(CNS(=O)(=O)c2ccc(OC)cc2)C1 (configuration not stated)	BaF3 tox 90
COc1ccc(N=C2S/C(=C\c3ccc(C)o3)C(=O)N2CC(C)C)cc1	APP 5UTR inh 89
Oc1ccc(N=Nc2ccc3c(c2)OCCO3)c2ncccc12	Ba/F3 V617F tox 92, BaF3 tox 67 (no result: APP 5UTR inh)
Cc1nn(-c2ccccc2)c(N2CCCC2)c1/C=N/Nc1ccc(S(=O)(=O)Nc2ccccc2)cc1[N+](=O)[O-]	none
CCN1CC(CNCc2cn(-c3ccc(OC)cc3)nc2-c2ccccc2Cl)CC1=O (configuration not stated)	none
COc1cc(NCCCC(C)N)c2ncccc2c1 (configuration not stated)	Ba/F3 V617F tox 40.7, BaF3 tox 35.8
COc1ccc(-c2cnnc(N/N=C/c3c(C)nn(-c4ccccc4)c3Cl)n2)cc1	APP 5UTR inh 62
COc1ccc2c(/C=C/c3cc[n+](C)cc3)c[nH]c2c1	none (no result: APP 5UTR inh, Ba/F3 V617F tox, BaF3 tox)
C#CC[N+](CC)(CC)CC#Cc1cccc(Cl)c1	Ba/F3 V617F tox 73.4, BaF3 tox 66.3
COc1ccc(NC(=O)c2ccc3c(c2)N(C)CCS3)cc1	none (no result: APP 5UTR inh, Ba/F3 V617F tox, BaF3 tox)
CSc1ccc(/C=C(/NC(=O)c2ccco2)C(=O)NCc2ccco2)cc1	none (no result: APP 5UTR inh, Ba/F3 V617F tox, BaF3 tox)
CN1/C(=C\C(=O)COC(=O)Cn2nnc(-c3ccccc3)n2)C(C)(C)c2ccccc21	Ba/F3 V617F tox 63, BaF3 tox 63

Screening results as filed in PubChem.
